Experiments:
Test in all cases: PBM binding z-score (relative to random genomic background probes); higher = stronger binding; sequences stand for … in GC…GCGATTGACAGCGTAGAATGAAGG
[1] = test system: RARb homodimer (NR concentration 270 nM)
Outline: (§1)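 Antibodies against each partner of ligand-free nuclear receptor dimers (one per run) detected binding on custom Agilent 4×180K protein-binding microarrays after 1 h incubation. The double-stranded probes had 34-nt variable regions carrying direct-repeat seeds, single-nucleotide variants, half-site ablations and random human genomic background sequences. Binding z-scores, from regression-normalized fluorescence, use the random background probes as reference.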

[2] = test system: RARg:RXRa (NR concentration 270 nM, RXRa partner concentration 90 nM)
Outline: as §1

[3] = test system: RARg homodimer (NR concentration 270 nM)
Outline: as §1

[4] = test system: RXRa DBDmut IVT, anti-RXR (DBD mutation: RXRa K156A/R161A, NR concentration 90 nM)
Outline: as §1

[5] = test system: RXRa homodimer (NR concentration 180 nM)
Outline: as §1

[6] = test system: THRa:RXRa (NR concentration 90 nM, RXRa partner concentration 90 nM)
Outline: as §1

[7] = test system: THRa homodimer (NR concentration 90 nM)
Outline: as §1

[8] = test system: VDR homodimer (NR concentration 270 nM)
Outline: as §1

Sequence | PBM binding z-score [1] | PBM binding z-score [2] | PBM binding z-score [3] | PBM binding z-score [4] | PBM binding z-score [5] | PBM binding z-score [6] | PBM binding z-score [7] | PBM binding z-score [8]
CCTGCTGGGCCATCAGGTCATTGATATCAACGTT | 2.51 | 2.06 | 2.01 | 0.287 | 1.01 | 3.19 | 2.31 | 1.01
CGTCCAAGGTCAGCAGGTAAGTGAAAGCGACGTG | 3.74 | 5.27 | 5.92 | 2.48 | 3.94 | 3.46 | 2 | 0.856
TCTAGTTGGTCACCGAGGTCACACACGACGGGTA | 4.5 | 4.8 | 4.64 | 1.4 | 5.06 | 4.2 | 4.2 | 3.89
ATATCTAGGTTACATCCGGGTCATTCAGGCTATG | 3.15 | 3.37 | 2.49 | 1.4 | 2.78 | 3.94 | 3.37 | 3.63
ATCTCTCGGTAAAAGTTCAGTGAATCCCGAGGAT | 2.43 | 1.76 | 2.03 | 0.823 | 0.954 | 0.761 | 0.0329 | 1.74
AATATTAGTTGACTTAGGGCAACCGATACGACGC | 0.918 | 0.615 | 0.87 | 0.532 | 0.76 | 1.44 | 0.572 | 0.87
CCTACTGGCCCAAGGTCATTGATCAGTCAAAGCA | 3.58 | 3.48 | 2.65 | 1.58 | 3.16 | 3.57 | 2.81 | 2.79
TCATATAAGTAAAGGTGAAAGTCGAACGATATGA | 1.41 | 1.5 | 1.25 | 0.638 | 2.04 | 1.18 | -0.569 | -0.0399
CGAACTAGGTCACGAAAGGTCAAAGTCGAATGAC | 6.05 | 7.91 | 8.67 | 2.37 | 8.55 | 5.01 | 2.52 | 3.39
CGAACTAGGTCATTGACAGGACAGTGAGTAGTAA | 2.57 | 4.39 | 4.12 | 2.41 | 2.42 | 2.81 | 0.505 | 0.794
GCATAAAGGTAATACAAGGTGAAAGTCCGATTGT | 1.18 | 1.15 | 0.92 | 0.231 | 1.32 | 4.64 | 0.994 | 0.291
TAGCCTAGGTCATTAGGCCAGTATAGTACGCATC | 2.93 | 3.47 | 3.8 | 1.54 | 2.1 | 2.4 | 0.34 | 0.922
TCGAGTAGTTTACCAATGGGGCATTCAGCTTTCT | 0.239 | -0.401 | -0.51 | 0.878 | -0.356 | -0.217 | -0.644 | -0.305
TCTAGTTGGTCACGTAGGTCACACACGACGGGTA | 3.66 | 3.36 | 3.67 | 1.06 | 2.91 | 2.39 | 1.04 | 1.22
ACTAGCAGGCGAAGTTTGGGTCACTCAAACAAAG | 1.48 | 0.795 | 0.54 | -0.3 | 0.656 | 1.91 | 0.813 | -0.246
AGAATGAGGTTGAGATCAGGGAAACAGAATACAT | 0.193 | 0.514 | 0.477 | -0.1 | 0.612 | 1.35 | -0.0652 | 0.0379
ACTATTAGTTGACATAGGGCAACCGATACGACGC | 1.24 | 0.928 | 1.29 | 0.826 | 0.903 | 1.25 | 0.125 | 0.399
AGTCAAAGTTCATCTAGGAAACGTAAGATATGCT | 3.89 | 5.45 | 6.42 | 4.79 | 4.58 | 1.98 | -0.21 | 4.34
CGAATTAGGTCAAGGACAGTGAATCTCCGCACGC | 3.29 | 3.94 | 4.46 | 1.46 | 2.97 | 3.53 | 2.81 | 0.373

Sequence | PBM binding z-score [1] | PBM binding z-score [2] | PBM binding z-score [3] | PBM binding z-score [4] | PBM binding z-score [5] | PBM binding z-score [6] | PBM binding z-score [7] | PBM binding z-score [8]
CCTACTGGGGCATAAGGTTACCATAAGCCAGCCC | 1.86 | 1.78 | 1.29 | -0.346 | 1.17 | 2.05 | 0.894 | -0.339
TCTATTAGTTTAAGGGCAACCGACGAGTCCGTTT | 2.12 | 0.831 | 1.17 | 1.94 | 0.958 | 2.69 | 2.56 | 2.78
CCTACTGGGTCAAGGTCATTGATCAGTCAAAGCA | 4.88 | 5.77 | 5.74 | 2.59 | 5.72 | 4.24 | 3.31 | 4.04
CGTCCAAGGTCAATGCTAGGTGAGTGAAAGCATT | 3.95 | 5.76 | 6.07 | 3.39 | 4.73 | 3.92 | 2.34 | 2.15
ATCGAAAGGTCGACGAGGGGAGTATACACCGTTT | 2.53 | 4.16 | 4.01 | 1.29 | 4.27 | 2.18 | -0.0563 | 0.446
AGTCAAAGTTAACTAGGTAACGTAAGATTCAGCT | -0.331 | 0.302 | 0.566 | -0.266 | 0.258 | 0.564 | -0.252 | -0.183
CCTACTGGGCAAAGGTCATTGATCAGTCAAAGCA | 4.39 | 6.27 | 4.92 | 1.48 | 6.88 | 3.05 | 0.287 | 2.31
ATCTCTAGGTAACAGGTTCAGTGAAAGAGAGGAC | 1.15 | 0.818 | 0.667 | 0.757 | 0.828 | 1.58 | 1.34 | 2.78
TCTATTAGTTGAAGGGCAACCGCCGAGTCCGTTT | 1.41 | 0.448 | 0.651 | 1.57 | 0.559 | 0.213 | 0.417 | 1.86
GCGGCTAGGTCAACTGATGGTCAGCTAAAGCTCG | 3.7 | 5.19 | 5.19 | 1.17 | 2.84 | 2.95 | 0.698 | -0.00796
TCTAGTTGGTCCCGGAGGTCACACACGACGGGTA | 3.79 | 3.99 | 3.7 | 0.937 | 4.39 | 3.59 | 3.02 | 2.67
ATCGCTAGGTAAAGATAGTTCAGTGAATGCAAAT | 0.559 | 0.136 | 0.387 | -0.61 | -0.287 | 0.234 | -0.407 | -0.0178
ACTATTAGGTGAGACGAGGGCAACCGATAGGTTG | 1.7 | 1.03 | 1.43 | 0.288 | 0.97 | 3.84 | 0.802 | 1.07
ACTAGCAGGCCAAGGGTCACTCACGATTAGTCCG | 3.79 | 3.91 | 2.97 | 0.459 | 3.93 | 2.56 | 0.409 | 1.07
ATCTCTAGGTAACCATGTTCAGTGAATGCCGAAC | 0.332 | 0.315 | 0.421 | 0.392 | 0.272 | 0.812 | 0.66 | 0.0942
CAAACTAGGTCACAGAGTTCAAAGTCCGTGCGTA | 4.74 | 6.06 | 6.71 | 4.25 | 5.69 | 4.03 | 1.96 | 9.52
ACTAGCAGGACAAGTTTGGGTCACTCAAACAAAG | 2.28 | 1.51 | 1.55 | 0.164 | 0.931 | 2.62 | 1.42 | 0.216
CCTTACGGGTCACTGACAGGTTATTGCATTTGGA | 3.24 | 5.55 | 4.57 | 1.94 | 5.07 | 2.92 | 0.504 | 1.45
CGAACGAGGGCATGAGTTGGTAGCAAATGCCGAT | 0.553 | 0.807 | 1.29 | 1.87 | 0.675 | 1.03 | -0.283 | 0.904

Sequence | PBM binding z-score [1] | PBM binding z-score [2] | PBM binding z-score [3] | PBM binding z-score [4] | PBM binding z-score [5] | PBM binding z-score [6] | PBM binding z-score [7] | PBM binding z-score [8]
ATCTCTAGATAAGACTCAGTTCAGTGAAGAACGC | 0.0113 | -0.0447 | 0.323 | 0.327 | -0.154 | 0.116 | -0.107 | 1.02
ATCTCTAGGTAACAAGTTCAGTGAAAGAGAGGAC | 1.78 | 1.52 | 1.61 | 1.06 | 0.955 | 1.68 | 0.986 | 3.36
TGTCAAAGTTCAAAGGTAACGGAAGTATCCACAC | 3.76 | 6.56 | 5.94 | 4.29 | 7.52 | 2.99 | 0.158 | 4.06
TCTAGTGGGTCACGGAGGTCACACACGACGGGTA | 4.95 | 6.73 | 7.18 | 1.53 | 7.69 | 4.26 | 2.34 | 6.17
CAAACTAGGACACCGGAAGGTCAAAGTCCGCATG | 4.14 | 4.12 | 3.83 | 0.721 | 3.58 | 3.71 | 2.1 | 2.92
TACACAGGGTCAAAGGCCAGAGTACGAATGTCGA | 3.22 | 5.65 | 5.36 | 3 | 7.62 | 3.5 | 0.79 | 3.23
CCTTACTGGTCACTCCAGGTTATAGCATCGGAGT | 1.42 | 0.885 | 1.32 | 0.271 | 0.519 | 3.26 | 1.03 | 0.805
ATATGTAGGTTATGGGGTCATTCAGTTTGCGCAT | 4.16 | 5.29 | 3.67 | 2.9 | 6.67 | 4.35 | 4.19 | 7.28
ATCGAAAGGTGGTGAGGTGAGTATACAGAAAGGC | 1.13 | 0.717 | 0.846 | -0.654 | 0.748 | 1.8 | 1.23 | 0.366
CCTTACGGGTCACGAGGTTAAAGCACGACGAGCG | 3.99 | 6.28 | 5.56 | 2.06 | 6.97 | 3.82 | 0.843 | 2.06
CCTAATGGGCCAAGGTCATTGATCAGTCAAAGCA | 3.46 | 3.94 | 3.82 | 1.91 | 3.73 | 3.4 | 2.52 | 3.34
CCAGACAGGTGAGATGGTAACTCAGCCTCGATTA | 0.103 | 0.164 | 0.225 | -0.124 | -0.0452 | -0.143 | 0.146 | 0.202
ATCTCTAGGTAACCAAGTTAAGTGAATGCCGAAC | 0.215 | 0.245 | 0.306 | -0.119 | 0.154 | 0.825 | 0.542 | -0.108
CGTCCAAGGCCAAGGTCAGTGAAAGAGACTCGAA | 3.42 | 2.86 | 3.7 | 1.31 | 1.83 | 2.87 | 1.51 | 0.947
ATCTGTAGGTAAAAGTTCAGTGAATCCCGAGGAT | 2.42 | 1.79 | 1.84 | 0.663 | 1.65 | 0.83 | -0.173 | 1.36
TCTCAAAGTTCAAAGGTAACGTAAGTATCCACAC | 4.13 | 6.13 | 6.25 | 4.59 | 7.17 | 3.46 | 0.566 | 4.09
TCGAGTAGGTTACCTATGGGGCATTCAGCTTTCT | 0.279 | 1.39 | 0.398 | 0.211 | 0.571 | 0.16 | -0.89 | -0.367
GCGACTGGGGCAAAGCAGGTTACCAAAAGGTTGG | 1.39 | 0.739 | 0.527 | -0.337 | 0.52 | 3.28 | -0.199 | -0.329

Reference: the supplement of paper PMC6555819
